# Measured values: PubChem BioAssay AID1985 (Southern Research Specialized Biocontainment Screening …, 2009)
# Screen size: about 2,300 compounds; about 1,000 (43%) were called active. So high a share suggests a set chosen from earlier hits. Some of the results follow. Entries with a potency or affinity are not part of this list. Values without a mark were called inactive. The rule behind the calls is not given here.
# Experiment: modified counter assay using GFP fluorescence, PhoP regulon inhibitor project, dose response (AID 1985)
# Conditions: S. Typhi, 4 h; series mostly up to 150 µM; inhibition: at the top concentration
row,SMILES,inhibition
1,Cc1nc(C)c(-c2ccc(SCc3ccccc3C)nn2)s1,1.29%
2,COc1ccc(-c2nnc(SC(C)C(=O)Nc3nccs3)n2Cc2ccccc2)cc1OC (centres undefined),-11.8%
3,CC1=C(C#N)CCC(=O)N1Cc1c(C)cc(C)cc1C,16.8%
4,COc1ccc(Cl)cc1NC(=O)c1cc(-c2ccccc2)on1,-9.57%
5,CC(Oc1ccc(Br)cc1)c1nc2c3ccccc3nc(=S)n2[nH]1 (centres undefined),36.7%
6,COc1ccc(NC(=O)Cn2cnc3c(cnn3C(C)(C)C)c2=O)cc1OC,-7.57%
7,COc1ccc(-n2nnc3c(SCC(=O)N4CCCc5ccccc54)ncnc32)cc1,-1.62%
8,Cc1ccn2cc(C(=O)Nc3nnc(C)s3)nc2c1,8.12%
9,Cc1cc(C(=O)OCC(=O)Nc2cccc(S(=O)(=O)N3CCOCC3)c2)c(C)o1,-14.2%
10,C#CCOCCOCCOCCNc1nc(N2CCN(C(=O)C(Cc3cc4ccccc4[nH]3)n3cc(C(N)C(C)CC)nn3)CC2)nc(N2CCN(C(=O)C(Cc3cc4ccccc4[nH]3)n3cc(C(N)C(C)CC)nn3)CC2)n1 (centres undefined),4.82%
11,C#CCOCCOCCOCCNc1nc(N2CCN(C(=O)[C@H](CCCCN)n3cc([C@@H](N)CO)nn3)CC2)nc(N2CCN(C(=O)[C@H](Cc3cc4ccccc4[nH]3)n3cc([C@@H](N)Cc4ccc(O)cc4)nn3)CC2)n1,6.35%
12,Nc1ccc(C(O)(C(F)(F)F)C(F)(F)F)cc1,-17.8%
13,C#CCOCCOCCOCCNc1nc(N2CCN(C(=O)[C@H](Cc3ccc(O)cc3)n3cc([C@@H](N)C(C)CC)nn3)CC2)nc(N2CCN(C(=O)[C@H](Cc3cc4ccccc4[nH]3)n3cc([C@@H](N)Cc4ccc(O)cc4)nn3)CC2)n1 (some centres undefined),-18.6%
14,C#CCOCCOCCOCCNc1nc(N2CCN(C(=O)[C@H]([C@@H](C)CC)n3cc([C@@H](N)CO)nn3)CC2)nc(N2CCN(C(=O)[C@H](Cc3cc4ccccc4[nH]3)n3cc([C@@H](N)Cc4ccc(O)cc4)nn3)CC2)n1,14.7%
15,C#CCOCCOCCOCCNc1nc(N2CCN(C(=O)C(Cc3ccc(O)cc3)n3cc(C(N)CC(C)C)nn3)CC2)nc(N2CCN(C(=O)C(Cc3cc4ccccc4[nH]3)n3cc(C(N)Cc4ccc(O)cc4)nn3)CC2)n1 (centres undefined),-16.3%
16,O=C(O)c1[nH]c2ccc(Br)cc2c1CCN1C(=O)c2cccc([N+](=O)[O-])c2C1=O,28.4%
17,Cc1ccc(CCNC(=O)c2cc(S(=O)(=O)N3CCCCC3)c[nH]2)cc1,-3.72%
18,CN1CCN(c2ccc(NC(=O)CSc3ccccc3)cc2F)CC1,-5.04%
19,CCOc1ccccc1NC(=O)CSc1nc(N)c(C#N)cc1C#N,-8.74%
20,Cn1cnnc1SCC(=O)Nc1ccc2nc(SCc3ccccc3)sc2c1,18.3%
21,CCOC(=O)c1ccc(NC(=O)CSc2nc(N3CCOCC3)nc(N3CCOCC3)n2)cc1,-12.2%
22,O=C(Nc1ccc2c(c1)OCCO2)C1CCCN1C(=O)Nc1ccc(F)cc1 (centres undefined),-20.6%
23,C/C=C/c1ccc(OCc2cc(=O)n3cc(C)ccc3n2)c(OC)c1,4.23%
24,CCN(CCCNC(=O)c1cn(CC)c2ccc(S(=O)(=O)N(C)C)cc2c1=O)c1cccc(C)c1,-6.32%
25,Cc1ccc(CCN2C(=O)CCC2(C)C(=O)NC2CCCC2)cc1 (centres undefined),-30.8%

row,SMILES,inhibition
1,O=C(NCc1ccccc1)N[C@@H](Cc1c[nH]c2ccccc12)C(=O)O,-11.1%
2,Cc1c(NC(=O)OCc2ccccc2)c(=O)n(-c2ccccc2)n1C,11.8%
3,Cc1c(-n2cc(C(=O)c3ccccc3O)cc(C#N)c2=O)c(=O)n(-c2ccccc2)n1C,-2.88%
4,Cc1ccc(NC(=O)c2sccc2C)cc1[N+](=O)[O-],18.1%
5,COc1ccc(NC(=O)CC2Sc3ncnn3C2=O)cc1 (centres undefined),34.3%
6,N=c1sc2c(n1Cc1ccccc1)CCCC2,32%
7,Cc1cc(NC(=O)/C=C/C(=O)N(c2ccccc2C)C(C(=O)NC2CCCC2)c2ccc(F)cc2)no1 (centres undefined),-12.8%
8,C[C@@H](NC(=O)[C@@H]1Cc2ccccc2CN1)C(=O)NCC1CCCO1 (some centres undefined),-20.9%
9,CC(C)(C)Nc1c2ccccc2nc2ccccc12,-15%
10,CCOc1ccc(NC(=S)Nc2cc(C)[nH]n2)cc1,-18.7%
11,COc1ccccc1Nc1cc(C(=O)NCc2cccnc2)c2ccccc2n1,-14.3%
12,COc1ccc(Nc2c3c(nc4ccc(C)cc24)CCC3)cc1,-11.8%
13,CC1CCN(C(=O)COc2ccc(Nc3ccccc3)cc2)CC1,-4.41%
14,COc1c(C(=O)N2CCCC2)ccc2ccccc12,-21.1%
15,CCOC(=O)c1ccc(NC(=O)C2CCC(CNc3c(N4CCOCC4)c(=O)c3=O)CC2)cc1 (centres undefined),12.1%
16,CCCCNC(=O)CCC(=O)Nc1ccc2nc(N3CCC(C)CC3)cc(C)c2c1,32.3%
17,COc1ccc(N=CC2=C(Nc3ccc(OC)cc3)c3c(C)nn(-c4ccccn4)c3CC2)cc1,3.36%
18,CCO[C@H]1OC(C(=O)O)=C[C@@H](c2ccccc2)[C@@H]1CCCO,-17.4%
19,Clc1ccc2c(c1)C(N1CCNCC1)Cc1ccccc1S2 (centres undefined),31%
20,O=C(NCc1ccco1)C1CCN(C(=O)c2cc3sccc3n2Cc2ccc(Cl)cc2)CC1,-20.7%
21,Cc1ccc2nc(/C(C#N)=C\c3ccc(N4CCCCC4)c([N+](=O)[O-])c3)[nH]c2c1,37.4% [at 75 µM]
22,C#CCOCCOCCOCCNc1nc(N2CCN(C(=O)CCCCCCCCCCNC(=O)[C@H](CCCCN)n3cc(CCO)nn3)CC2)nc(N2CCN(C(=O)CCCCCCCCCCNC(=O)[C@H](CCCCN)n3cc(CCO)nn3)CC2)n1,-15.8%
23,CCOC(=O)c1cc(-c2ccncc2)nc2c1c(C)nn2-c1ccccn1,16.8%
24,CN(C)/C=N/c1ncc(C(=O)c2ccc(Cl)cc2)s1,-14.3%
